Measured values reported in ChEMBL document CHEMBL2218924, “A broad activity screen in support of a chemogenomic map for kinase signalling research and drug discovery” (Biochem J, 2013).

Legend:
[1] = target: T1, Protein kinase C zeta type (Homo sapiens) (UniProt Q05513); conditions: at 1 µM
T1 sequence (whole entry): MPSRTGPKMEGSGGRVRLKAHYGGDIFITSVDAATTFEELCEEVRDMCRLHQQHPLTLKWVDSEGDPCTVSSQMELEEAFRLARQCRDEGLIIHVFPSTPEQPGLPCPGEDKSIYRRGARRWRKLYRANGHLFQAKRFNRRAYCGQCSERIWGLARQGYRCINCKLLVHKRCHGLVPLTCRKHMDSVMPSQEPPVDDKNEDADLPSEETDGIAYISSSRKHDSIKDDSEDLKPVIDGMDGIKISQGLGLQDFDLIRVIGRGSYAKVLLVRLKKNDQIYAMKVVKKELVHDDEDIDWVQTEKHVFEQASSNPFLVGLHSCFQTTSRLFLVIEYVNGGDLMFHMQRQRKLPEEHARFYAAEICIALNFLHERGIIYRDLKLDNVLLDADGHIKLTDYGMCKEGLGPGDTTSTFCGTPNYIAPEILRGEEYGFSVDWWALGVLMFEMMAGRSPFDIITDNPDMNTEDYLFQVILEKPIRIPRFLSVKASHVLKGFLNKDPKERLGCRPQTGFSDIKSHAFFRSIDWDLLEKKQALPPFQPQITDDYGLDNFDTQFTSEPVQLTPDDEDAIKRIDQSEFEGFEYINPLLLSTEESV

[2] = target: T2, Mitogen-activated protein kinase kinase kinase 5 (Homo sapiens) (UniProt Q99683); conditions: at 10 µM
T2 sequence (whole entry): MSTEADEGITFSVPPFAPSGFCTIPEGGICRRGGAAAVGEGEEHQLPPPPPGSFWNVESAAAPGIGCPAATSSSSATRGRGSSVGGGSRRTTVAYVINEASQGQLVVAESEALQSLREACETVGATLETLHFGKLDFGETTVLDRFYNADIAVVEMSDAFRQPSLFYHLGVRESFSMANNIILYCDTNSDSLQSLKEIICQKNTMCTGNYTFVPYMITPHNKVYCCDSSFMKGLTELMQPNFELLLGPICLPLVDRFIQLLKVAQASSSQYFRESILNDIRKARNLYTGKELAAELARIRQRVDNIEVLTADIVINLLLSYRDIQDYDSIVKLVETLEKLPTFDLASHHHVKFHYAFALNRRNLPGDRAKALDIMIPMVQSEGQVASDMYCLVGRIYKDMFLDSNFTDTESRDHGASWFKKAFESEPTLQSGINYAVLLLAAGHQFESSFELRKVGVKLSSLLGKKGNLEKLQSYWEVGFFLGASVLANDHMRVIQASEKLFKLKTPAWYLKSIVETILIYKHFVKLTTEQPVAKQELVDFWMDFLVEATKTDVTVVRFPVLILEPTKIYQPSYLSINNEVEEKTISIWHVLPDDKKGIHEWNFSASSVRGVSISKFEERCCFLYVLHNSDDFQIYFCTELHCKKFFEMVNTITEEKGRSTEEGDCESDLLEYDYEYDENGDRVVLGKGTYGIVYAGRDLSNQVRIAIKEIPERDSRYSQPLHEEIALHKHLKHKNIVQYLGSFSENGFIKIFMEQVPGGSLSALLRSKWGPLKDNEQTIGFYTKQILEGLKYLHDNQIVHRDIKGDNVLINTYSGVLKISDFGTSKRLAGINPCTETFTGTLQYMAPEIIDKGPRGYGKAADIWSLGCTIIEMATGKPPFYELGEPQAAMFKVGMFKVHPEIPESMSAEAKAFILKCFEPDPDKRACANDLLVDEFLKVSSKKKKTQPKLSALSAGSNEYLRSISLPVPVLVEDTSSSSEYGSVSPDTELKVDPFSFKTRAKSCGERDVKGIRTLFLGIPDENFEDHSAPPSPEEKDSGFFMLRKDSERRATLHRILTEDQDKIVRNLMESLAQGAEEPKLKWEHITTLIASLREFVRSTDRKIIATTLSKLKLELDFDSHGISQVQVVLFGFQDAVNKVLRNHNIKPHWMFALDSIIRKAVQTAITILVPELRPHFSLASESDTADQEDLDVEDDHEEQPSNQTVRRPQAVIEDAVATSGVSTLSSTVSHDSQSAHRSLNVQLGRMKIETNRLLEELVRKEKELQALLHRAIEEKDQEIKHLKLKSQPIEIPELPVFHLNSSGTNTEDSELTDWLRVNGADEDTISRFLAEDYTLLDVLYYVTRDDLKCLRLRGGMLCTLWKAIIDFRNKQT

[3] = target: Tyrosine-protein kinase ABL1 (Homo sapiens) (UniProt P00519); conditions: at 1 µM
Chain of Tyrosine-protein kinase ABL1 (Homo sapiens) (P00519 whole entry): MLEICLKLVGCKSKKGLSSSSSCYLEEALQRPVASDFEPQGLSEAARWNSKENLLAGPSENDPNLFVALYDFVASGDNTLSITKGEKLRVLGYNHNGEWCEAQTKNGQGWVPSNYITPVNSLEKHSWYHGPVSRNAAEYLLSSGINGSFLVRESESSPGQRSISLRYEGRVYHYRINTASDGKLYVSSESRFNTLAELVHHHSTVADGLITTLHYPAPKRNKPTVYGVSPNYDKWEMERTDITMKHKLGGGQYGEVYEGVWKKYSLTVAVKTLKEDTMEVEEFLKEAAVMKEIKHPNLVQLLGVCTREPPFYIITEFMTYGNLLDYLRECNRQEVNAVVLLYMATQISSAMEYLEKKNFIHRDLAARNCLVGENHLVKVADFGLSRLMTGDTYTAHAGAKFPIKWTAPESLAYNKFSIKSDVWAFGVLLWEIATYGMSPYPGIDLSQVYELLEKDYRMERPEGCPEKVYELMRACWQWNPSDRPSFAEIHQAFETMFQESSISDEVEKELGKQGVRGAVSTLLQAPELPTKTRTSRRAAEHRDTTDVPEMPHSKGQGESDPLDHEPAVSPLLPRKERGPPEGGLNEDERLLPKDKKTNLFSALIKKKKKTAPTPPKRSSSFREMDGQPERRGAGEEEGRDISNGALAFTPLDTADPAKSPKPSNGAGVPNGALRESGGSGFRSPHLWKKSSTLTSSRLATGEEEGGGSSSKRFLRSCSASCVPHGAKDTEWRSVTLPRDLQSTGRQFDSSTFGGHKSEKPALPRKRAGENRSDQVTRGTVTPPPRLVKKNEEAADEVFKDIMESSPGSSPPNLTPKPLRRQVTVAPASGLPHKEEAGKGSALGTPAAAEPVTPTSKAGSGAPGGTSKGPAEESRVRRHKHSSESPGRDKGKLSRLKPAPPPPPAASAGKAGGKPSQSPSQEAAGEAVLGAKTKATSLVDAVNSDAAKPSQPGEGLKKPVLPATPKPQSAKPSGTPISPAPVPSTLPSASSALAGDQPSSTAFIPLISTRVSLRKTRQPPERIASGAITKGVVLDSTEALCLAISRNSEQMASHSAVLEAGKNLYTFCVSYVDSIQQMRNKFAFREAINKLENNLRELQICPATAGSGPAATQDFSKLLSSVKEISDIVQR

[4] = target: Tyrosine-protein kinase ABL1 (Homo sapiens) (UniProt P00519); conditions: at 10 µM
[5] = target: Tyrosine-protein kinase ABL2 (Homo sapiens) (UniProt P42684); conditions: at 1 µM
Chain of Tyrosine-protein kinase ABL2 (Homo sapiens) (P42684 whole entry): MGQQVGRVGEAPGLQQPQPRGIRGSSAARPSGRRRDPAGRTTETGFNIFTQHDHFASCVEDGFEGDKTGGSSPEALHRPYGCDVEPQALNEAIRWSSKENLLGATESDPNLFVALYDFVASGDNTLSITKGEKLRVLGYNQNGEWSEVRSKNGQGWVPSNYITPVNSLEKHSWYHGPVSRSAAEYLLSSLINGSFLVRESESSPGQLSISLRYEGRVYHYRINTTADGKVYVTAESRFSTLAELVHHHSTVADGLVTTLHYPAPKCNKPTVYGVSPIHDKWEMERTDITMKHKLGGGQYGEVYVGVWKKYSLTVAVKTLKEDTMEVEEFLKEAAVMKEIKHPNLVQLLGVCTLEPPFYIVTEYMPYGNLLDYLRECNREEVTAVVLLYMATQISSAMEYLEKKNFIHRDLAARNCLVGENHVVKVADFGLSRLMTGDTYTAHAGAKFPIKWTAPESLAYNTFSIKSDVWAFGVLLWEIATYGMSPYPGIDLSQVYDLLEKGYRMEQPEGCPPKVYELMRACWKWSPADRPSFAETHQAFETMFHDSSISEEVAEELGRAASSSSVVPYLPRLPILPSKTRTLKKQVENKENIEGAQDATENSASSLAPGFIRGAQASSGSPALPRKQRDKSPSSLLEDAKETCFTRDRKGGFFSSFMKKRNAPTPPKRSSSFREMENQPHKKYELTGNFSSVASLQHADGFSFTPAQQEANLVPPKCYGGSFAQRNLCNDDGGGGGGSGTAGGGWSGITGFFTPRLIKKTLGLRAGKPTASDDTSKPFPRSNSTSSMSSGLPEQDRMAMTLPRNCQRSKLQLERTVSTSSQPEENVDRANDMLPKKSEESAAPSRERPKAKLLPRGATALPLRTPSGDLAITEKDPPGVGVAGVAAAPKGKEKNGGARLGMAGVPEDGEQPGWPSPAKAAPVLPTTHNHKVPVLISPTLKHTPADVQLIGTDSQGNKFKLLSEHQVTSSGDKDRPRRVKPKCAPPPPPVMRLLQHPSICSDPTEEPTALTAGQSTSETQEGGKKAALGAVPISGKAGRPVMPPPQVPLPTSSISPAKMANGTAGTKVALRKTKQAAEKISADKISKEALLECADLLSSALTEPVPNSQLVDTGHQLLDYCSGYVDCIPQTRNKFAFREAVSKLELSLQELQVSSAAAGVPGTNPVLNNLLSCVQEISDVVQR

[6] = target: Tyrosine-protein kinase ABL2 (Homo sapiens) (UniProt P42684); conditions: at 10 µM
[7] = target: T3, Aurora kinase A (Homo sapiens) (UniProt O14965); conditions: at 1 µM
T3 sequence (whole entry): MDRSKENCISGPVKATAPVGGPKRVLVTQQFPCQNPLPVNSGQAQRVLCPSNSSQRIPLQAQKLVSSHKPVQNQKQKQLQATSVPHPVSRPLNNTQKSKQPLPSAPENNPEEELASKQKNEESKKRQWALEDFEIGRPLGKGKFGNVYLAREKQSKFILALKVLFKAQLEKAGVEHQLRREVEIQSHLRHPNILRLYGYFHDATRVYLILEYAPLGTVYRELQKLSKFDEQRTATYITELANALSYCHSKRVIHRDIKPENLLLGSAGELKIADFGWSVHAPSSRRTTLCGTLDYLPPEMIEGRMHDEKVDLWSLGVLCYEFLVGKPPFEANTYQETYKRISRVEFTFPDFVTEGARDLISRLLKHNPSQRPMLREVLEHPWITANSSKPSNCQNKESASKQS

[8] = target: T3, Aurora kinase A (Homo sapiens); conditions: at 10 µM
[9] = target: Aurora kinase B (Homo sapiens) (UniProt Q96GD4); conditions: at 1 µM
Chain of Aurora kinase B (Homo sapiens) (Q96GD4 whole entry): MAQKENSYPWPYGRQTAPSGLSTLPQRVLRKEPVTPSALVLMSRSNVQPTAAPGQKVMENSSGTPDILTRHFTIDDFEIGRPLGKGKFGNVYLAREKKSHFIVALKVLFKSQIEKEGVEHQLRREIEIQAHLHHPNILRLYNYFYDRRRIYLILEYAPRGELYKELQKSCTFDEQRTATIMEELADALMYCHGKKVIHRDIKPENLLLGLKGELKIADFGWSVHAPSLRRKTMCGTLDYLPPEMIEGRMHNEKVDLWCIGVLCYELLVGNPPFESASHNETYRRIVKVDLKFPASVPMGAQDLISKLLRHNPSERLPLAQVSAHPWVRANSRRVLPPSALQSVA

[10] = target: Aurora kinase B (Homo sapiens) (UniProt Q96GD4); conditions: at 10 µM
[11] = target: T4, Aurora kinase C (Homo sapiens) (UniProt Q9UQB9); conditions: at 1 µM
T4 sequence (whole entry): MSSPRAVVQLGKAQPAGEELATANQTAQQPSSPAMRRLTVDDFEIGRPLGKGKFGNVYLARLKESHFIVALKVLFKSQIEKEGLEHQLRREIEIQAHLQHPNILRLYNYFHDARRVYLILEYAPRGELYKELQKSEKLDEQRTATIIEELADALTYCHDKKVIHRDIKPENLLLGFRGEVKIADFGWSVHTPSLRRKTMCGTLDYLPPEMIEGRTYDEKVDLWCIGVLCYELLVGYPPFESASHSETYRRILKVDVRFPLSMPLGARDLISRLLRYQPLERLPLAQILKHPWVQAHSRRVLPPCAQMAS

[12] = target: T4, Aurora kinase C (Homo sapiens); conditions: at 10 µM
[13] = target: Tyrosine-protein kinase receptor UFO (Homo sapiens) (UniProt P30530); conditions: at 1 µM
Chain of Tyrosine-protein kinase receptor UFO (Homo sapiens) (P30530 whole entry): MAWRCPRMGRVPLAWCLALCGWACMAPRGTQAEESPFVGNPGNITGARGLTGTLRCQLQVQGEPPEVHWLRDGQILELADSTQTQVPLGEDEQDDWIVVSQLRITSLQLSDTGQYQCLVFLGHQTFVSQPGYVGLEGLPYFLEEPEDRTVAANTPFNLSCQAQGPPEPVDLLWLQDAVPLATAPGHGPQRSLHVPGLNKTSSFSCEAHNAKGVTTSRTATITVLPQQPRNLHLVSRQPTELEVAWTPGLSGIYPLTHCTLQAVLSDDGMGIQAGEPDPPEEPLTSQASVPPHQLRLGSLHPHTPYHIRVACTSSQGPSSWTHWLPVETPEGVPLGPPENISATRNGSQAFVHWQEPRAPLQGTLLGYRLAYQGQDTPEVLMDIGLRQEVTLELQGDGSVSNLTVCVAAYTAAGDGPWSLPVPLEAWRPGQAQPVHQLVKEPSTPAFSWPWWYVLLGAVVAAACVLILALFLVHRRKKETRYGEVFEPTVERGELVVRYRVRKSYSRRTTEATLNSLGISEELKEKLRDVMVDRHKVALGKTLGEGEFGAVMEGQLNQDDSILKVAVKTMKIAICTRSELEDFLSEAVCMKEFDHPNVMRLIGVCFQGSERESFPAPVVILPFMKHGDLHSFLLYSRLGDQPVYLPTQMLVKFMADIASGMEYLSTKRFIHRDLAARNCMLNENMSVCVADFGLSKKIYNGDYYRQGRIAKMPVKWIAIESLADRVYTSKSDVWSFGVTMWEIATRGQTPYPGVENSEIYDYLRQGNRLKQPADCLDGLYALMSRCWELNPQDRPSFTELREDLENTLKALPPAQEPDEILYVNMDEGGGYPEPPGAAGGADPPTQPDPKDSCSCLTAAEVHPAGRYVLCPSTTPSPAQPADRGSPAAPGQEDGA

[14] = target: Tyrosine-protein kinase receptor UFO (Homo sapiens) (UniProt P30530); conditions: at 10 µM
[15] = target: Protein-tyrosine kinase 6 (Homo sapiens) (UniProt Q13882); conditions: at 1 µM
Chain of Protein-tyrosine kinase 6 (Homo sapiens) (Q13882 whole entry, looked up): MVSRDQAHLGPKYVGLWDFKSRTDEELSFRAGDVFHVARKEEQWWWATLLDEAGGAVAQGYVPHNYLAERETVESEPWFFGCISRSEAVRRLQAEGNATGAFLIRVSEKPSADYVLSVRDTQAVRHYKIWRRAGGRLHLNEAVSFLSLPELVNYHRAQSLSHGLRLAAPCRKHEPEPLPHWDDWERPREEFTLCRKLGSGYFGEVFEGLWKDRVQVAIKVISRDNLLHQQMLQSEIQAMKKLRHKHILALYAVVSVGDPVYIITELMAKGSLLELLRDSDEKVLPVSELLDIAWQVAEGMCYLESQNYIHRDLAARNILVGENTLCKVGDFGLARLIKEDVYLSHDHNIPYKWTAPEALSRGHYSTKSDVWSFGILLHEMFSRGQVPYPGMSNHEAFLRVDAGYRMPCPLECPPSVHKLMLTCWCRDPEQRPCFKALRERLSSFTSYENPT

[16] = target: Protein-tyrosine kinase 6 (Homo sapiens) (UniProt Q13882); conditions: at 10 µM
[17] = target: Tyrosine-protein kinase BTK (Homo sapiens) (UniProt Q06187); conditions: at 1 µM
Chain of Tyrosine-protein kinase BTK (Homo sapiens) (Q06187 whole entry): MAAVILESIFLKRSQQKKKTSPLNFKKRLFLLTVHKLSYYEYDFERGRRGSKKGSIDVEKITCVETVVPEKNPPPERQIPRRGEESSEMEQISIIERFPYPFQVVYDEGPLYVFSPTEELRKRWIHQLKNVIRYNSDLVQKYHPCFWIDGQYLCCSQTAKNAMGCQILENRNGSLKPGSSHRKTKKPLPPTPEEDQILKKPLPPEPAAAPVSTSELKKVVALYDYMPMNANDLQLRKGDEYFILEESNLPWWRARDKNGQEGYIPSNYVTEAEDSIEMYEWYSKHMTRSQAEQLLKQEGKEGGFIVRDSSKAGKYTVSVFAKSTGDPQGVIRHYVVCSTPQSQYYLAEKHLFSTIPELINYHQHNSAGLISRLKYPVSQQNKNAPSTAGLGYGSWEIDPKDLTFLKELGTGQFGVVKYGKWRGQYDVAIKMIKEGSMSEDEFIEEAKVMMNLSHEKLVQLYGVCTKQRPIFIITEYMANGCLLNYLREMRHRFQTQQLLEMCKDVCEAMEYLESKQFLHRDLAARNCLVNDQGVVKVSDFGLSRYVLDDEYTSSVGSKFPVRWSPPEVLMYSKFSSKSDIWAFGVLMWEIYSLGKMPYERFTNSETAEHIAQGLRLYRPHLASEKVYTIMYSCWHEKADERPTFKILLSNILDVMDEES

[18] = target: Tyrosine-protein kinase BTK (Homo sapiens) (UniProt Q06187); conditions: at 10 µM
[19] = target: Tyrosine-protein kinase Blk (Homo sapiens) (UniProt P51451); conditions: at 1 µM
[20] = target: Tyrosine-protein kinase Blk (Homo sapiens) (UniProt P51451); conditions: at 10 µM

Structure (SMILES)	residual activity [1]	residual activity [2] [%]	residual activity [3] [%]	residual activity [4] [%]	residual activity [5] [%]	residual activity [6] [%]	residual activity [7] [%]	residual activity [8] [%]	residual activity [9] [%]	residual activity [10] [%]	residual activity [11] [%]	residual activity [12] [%]	residual activity [13] [%]	residual activity [14] [%]	residual activity [15] [%]	residual activity [16] [%]	residual activity [17] [%]	residual activity [18] [%]	residual activity [19] [%]	residual activity [20] [%]
COc1cc2ncnc(Nc3ccc(Oc4ccccc4)cc3)c2cc1OC	108% (inactive)	73	61	75	82	93	52	30	28	9	59	59	54	25	7	4	15	2	0	0
Nc1ccc2ncnc(NCCc3ccc(Oc4ccccc4)cc3)c2c1	108% (inactive)	80	100	101	104	78	102	110	41	11	89	87	72	33	95	79	95	94	68	18
CCC(=O)Nc1ccc2ncnc(Nc3cccc(Br)c3)c2c1	116% (inactive)	108	90	89	96	72	73	127	101	67	94	80	83	80	80	60	95	78	112	80
CO[C@H]1C[C@@H]2CC[C@@H](C)[C@@](O)(O2)C(=O)C(=O)N2CCCC[C@H]2C(=O)O[C@H]([C@H](C)C[C@@H]2CC[C@@H](O)[C@H](OC)C2)CC(=O)[C@H](C)/C=C(\C)[C@@H](O)[C@@H](OC)C(=O)[C@H](C)C[C@H](C)/C=C/C=C/C=C/1C	96% (inactive)	96	91	139	119	118	87	118	92	73	79	69	89	84	101	102	91	106	90	82
O=C1NC(=O)/C(=C/c2ccc3c(c2)OC(F)(F)O3)S1	97% (inactive)	97	103	79	94	98	90	57	74	64	110	80	98	84	110	104	86	95	119	94
Cc1ccc(NC2=CC(=O)c3sc(C)nc3C2=O)cc1	100% (inactive)	116	99	82	122	91	116	96	104	68	85	85	103	112	111	108	93	86	112	96
Cn1cc(/C=C2\C(=O)Nc3ccc(S(N)(=O)=O)cc32)c2ccccc21	101% (inactive)	7	57	22	57	31	-4	4	3	0	40	39	13	27	97	101	19	5	9	3
O=c1c2ccccc2[nH]c(=S)n1CCN1CCC(=C(c2ccc(F)cc2)c2ccc(F)cc2)CC1	101% (inactive)	116	86	124	93	74	119	108	95	115	110	84	103	89	112	95	90	123	101	66
Cc1nc(-c2ccccc2)c(-c2ccncc2)o1	113% (inactive)	85	26	33	62	45	122	86	44	25	93	81	112	79	59	43	91	83	95	80
